Wee1 degr inh = inhibitors of human Wee1 degradation; P30291; HeLa Luc-Wee1K328M stability, luciferase luminescence; 100% = proteasome inhibitor MG132 effect; reporter increase, % at 5 µM; 1.2% of 220,000 active;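 active means activation above the mean of all tested compounds plus 3 SD, set per screening run, cut at about 8.8% in these data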;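 further: cells exposed to compound for 20 h before luminescence read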
Target sequence (P30291 whole entry K328M): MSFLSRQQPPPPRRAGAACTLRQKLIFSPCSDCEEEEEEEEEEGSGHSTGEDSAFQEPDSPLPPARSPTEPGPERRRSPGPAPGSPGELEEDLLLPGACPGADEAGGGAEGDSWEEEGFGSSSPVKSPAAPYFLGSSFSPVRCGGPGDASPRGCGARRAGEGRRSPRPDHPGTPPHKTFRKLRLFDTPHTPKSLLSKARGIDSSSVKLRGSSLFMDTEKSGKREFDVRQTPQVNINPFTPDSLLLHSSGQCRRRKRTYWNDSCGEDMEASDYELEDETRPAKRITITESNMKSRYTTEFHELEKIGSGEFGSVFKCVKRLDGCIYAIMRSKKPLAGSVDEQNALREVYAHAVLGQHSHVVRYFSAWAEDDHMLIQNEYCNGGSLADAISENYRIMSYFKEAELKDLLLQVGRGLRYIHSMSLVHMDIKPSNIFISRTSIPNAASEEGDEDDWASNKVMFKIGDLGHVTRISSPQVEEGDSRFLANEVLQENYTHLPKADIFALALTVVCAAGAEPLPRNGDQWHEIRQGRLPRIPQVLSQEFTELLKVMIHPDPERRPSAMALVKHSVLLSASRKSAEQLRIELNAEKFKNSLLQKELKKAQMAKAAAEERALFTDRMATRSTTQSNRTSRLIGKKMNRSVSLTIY
Hsp70 activator = Hsp70 transcriptional activation, primary screen. HeLa Hsp70 promoter luciferase reporter, luminescence; scaled: vehicle 0, proteasome-inhibitor control 100%. 0.04% of 200,000 active. activation, % at 10 µM. AID 1203;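 active means activation above the mean across all tested compounds plus 3 SD, cutoff set per campaign, cut at about 5.5% in these data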
APP 5UTR inh = APP translation inhibition. SH-SY5Y APP 5'UTR-luciferase reporter, luminescence. 0.82% of 190,000 active. AID 1285. inhibition, % at 2 µM;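 active means inhibition above a set limit, derived from the sample mean plus 3 SD, cut at about 45% in these data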
APP 5'UTR act = activates APP 5'UTR luciferase reporter. SH-SY5Y APP 5'UTR luciferase reporter, luminescence; zero percent = DMSO vehicle wells. activation, % at 2 µM. 1% of 190,000 active;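 active means activation above a set limit, based on mean plus 3 SD of controls, cut at about 140% in these data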
STAT1 act = STAT1 signaling activation. NIH 3T3 STAT1-luciferase reporter, IFN-gamma, luminescence; 100% = IFN-gamma alone, no compound. activation (% of control), % at 5.5 µM. 2.6% of 200,000 active. AID 932;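 active means activation above the screen-wide mean activation plus 3 SD, cut at about 130% in these data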
NF-kB expr up = NF-kB expression increase, human neuronal cells. 1.6% of 190,000 active. AID 1239. NF-kB reporter expression; hits give high values. fold change at 12.5 µM; in the data active means fold change above about 3.3
Numbers stand for hits. Shown are actives, neighbours in structure and some others; about 4.8% of the full set was active somewhere.

How did Nc1ccc(-c2cn3cccnc3n2)cc1 do in these assays?
Wee1 degr inh: inactive; Hsp70 activator: inactive; APP 5UTR inh: inactive; APP 5'UTR act: inactive; STAT1 act: inactive; NF-kB expr up: inactive

Results for COC(=O)c1ccc(Oc2cc(C)nc(SC)n2)cc1 ?
Wee1 degr inh: inactive; Hsp70 activator: inactive; APP 5UTR inh: 86; APP 5'UTR act: inactive; STAT1 act: inactive; NF-kB expr up: inactive

Results for Cc1csc(SCc2nnc(-c3ccc(Cl)cc3)o2)n1 ?
Wee1 degr inh: inactive; Hsp70 activator: inactive; APP 5UTR inh: inactive; APP 5'UTR act: inactive; STAT1 act: inactive; NF-kB expr up: 3.7

Results for Cc1ccc(CN2CCN(Cc3cccc(OCCO)c3)CC2CCO)o1 (configuration not stated) ?
Wee1 degr inh: inactive; Hsp70 activator: inactive; APP 5UTR inh: inactive; APP 5'UTR act: inactive; STAT1 act: inactive; NF-kB expr up: inactive

What do the screens show for `CC1CCN(c2ccccc2NC(=O)c2ccc(F)cc2)CC1`?
Wee1 degr inh: 9.5; Hsp70 activator: inactive; APP 5UTR inh: inactive; APP 5'UTR act: inactive; STAT1 act: inactive; NF-kB expr up: inactive

Results for CC(C)CN1CCN(Cc2ccc(C#CC(C)(C)O)cc2)CC1CCO (configuration not stated) ?
Wee1 degr inh: inactive; Hsp70 activator: inactive; APP 5UTR inh: inactive; APP 5'UTR act: inactive; STAT1 act: inactive; NF-kB expr up: inactive

Results for O=C(c1ccccc1)c1nnc(-c2ccccc2F)o1 ?
Wee1 degr inh: inactive; Hsp70 activator: inactive; APP 5UTR inh: inactive; APP 5'UTR act: inactive; STAT1 act: inactive; NF-kB expr up: 9.8

Results for COc1ccc(-c2nc3ccccc3s2)cc1O ?
Wee1 degr inh: inactive; Hsp70 activator: inactive; APP 5UTR inh: inactive; APP 5'UTR act: 225; STAT1 act: inactive; NF-kB expr up: inactive

Results for O=C(Nc1ccc(C#Cc2ccccc2)cc1)C1CC1 ?
Wee1 degr inh: inactive; Hsp70 activator: inactive; APP 5UTR inh: inactive; APP 5'UTR act: inactive; STAT1 act: 196; NF-kB expr up: 3.9

Results for COC(=O)c1ccc(CNC(=O)c2ccc(COc3ccccc3)cc2)cc1 ?
Wee1 degr inh: inactive; Hsp70 activator: inactive; APP 5UTR inh: inactive; APP 5'UTR act: inactive; STAT1 act: inactive; NF-kB expr up: inactive

What do the screens show for `COC(=O)CCCSc1nccn1-c1ccccc1`?
Wee1 degr inh: inactive; Hsp70 activator: inactive; APP 5UTR inh: inactive; APP 5'UTR act: inactive; STAT1 act: inactive; NF-kB expr up: 6

Results for Cc1nn2cc(-c3ccc(Cl)cc3)cnc2c1Cl ?
Wee1 degr inh: inactive; Hsp70 activator: inactive; APP 5UTR inh: inactive; APP 5'UTR act: 155; STAT1 act: 140; NF-kB expr up: 3.4

How did COc1ccccc1N1CCN(C(CNS(C)(=O)=O)c2cccnc2)CC1 (configuration not stated) do in these assays?
Wee1 degr inh: inactive; Hsp70 activator: inactive; APP 5UTR inh: inactive; APP 5'UTR act: inactive; STAT1 act: inactive; NF-kB expr up: inactive

How did O=C(NNc1nc(-c2ccccc2)cs1)c1ccco1 do in these assays?
Wee1 degr inh: inactive; Hsp70 activator: inactive; APP 5UTR inh: inactive; APP 5'UTR act: inactive; STAT1 act: inactive; NF-kB expr up: inactive

What do the screens show for `Cc1ccc(N=Cc2nc(-c3ccc(C)cc3)oc2O)cc1`?
Wee1 degr inh: inactive; Hsp70 activator: inactive; APP 5UTR inh: inactive; APP 5'UTR act: inactive; STAT1 act: inactive; NF-kB expr up: inactive

Results for COC(=O)c1ccc(NC(=O)CN2CCC(NC(=O)c3ccco3)CC2)cc1 ?
Wee1 degr inh: 11; Hsp70 activator: inactive; APP 5UTR inh: inactive; APP 5'UTR act: inactive; STAT1 act: inactive; NF-kB expr up: inactive

What do the screens show for `O=C(O)c1ccc(Nc2nc(-c3cc4ccccc4oc3=O)cs2)cc1O`?
Wee1 degr inh: inactive; Hsp70 activator: inactive; APP 5UTR inh: inactive; APP 5'UTR act: inactive; STAT1 act: inactive; NF-kB expr up: inactive

Results for COc1ccc(C(=O)N/N=C/c2sc3ccccc3c2O)cc1 ?
Wee1 degr inh: inactive; Hsp70 activator: inactive; APP 5UTR inh: 51; APP 5'UTR act: inactive; STAT1 act: inactive; NF-kB expr up: inactive

What do the screens show for `CCOC(=O)c1c(C)nc(-c2ccccc2)nc1N`?
Wee1 degr inh: inactive; Hsp70 activator: inactive; APP 5UTR inh: inactive; APP 5'UTR act: inactive; STAT1 act: 148.1; NF-kB expr up: 3.97

What do the screens show for `COc1ccc(C2CC(c3c(O)cc(C)oc3=O)=NCCS2)c(OC)c1` (configuration not stated)?
Wee1 degr inh: inactive; Hsp70 activator: inactive; APP 5UTR inh: 93; APP 5'UTR act: inactive; STAT1 act: 136; NF-kB expr up: 5.8

Results for CCOC(=O)c1ccc(NCc2nc3ccccc3n2C)cc1 ?
Wee1 degr inh: inactive; Hsp70 activator: inactive; APP 5UTR inh: inactive; APP 5'UTR act: inactive; STAT1 act: 139; NF-kB expr up: inactive

What do the screens show for `O=C(CSc1nnc(NCc2ccccc2)s1)NC1CCS(=O)(=O)C1` (configuration not stated)?
Wee1 degr inh: inactive

What do the screens show for `O=C(N/N=C/c1ccc([N+](=O)[O-])o1)c1cc(-c2ccc(-c3ccccc3)cc2)nc2ccccc12`?
Wee1 degr inh: inactive; Hsp70 activator: inactive; APP 5UTR inh: 90; APP 5'UTR act: inactive; STAT1 act: inactive

How did O=C(CSc1nc2ccccc2s1)NC1CCS(=O)(=O)C1 (configuration not stated) do in these assays?
Wee1 degr inh: 11; Hsp70 activator: inactive; APP 5UTR inh: inactive; APP 5'UTR act: inactive; STAT1 act: inactive; NF-kB expr up: inactive

What do the screens show for `COc1cccc(N/C(N)=N/c2nc(CSc3ccccn3)cc(=O)[nH]2)c1`?
Wee1 degr inh: inactive; Hsp70 activator: inactive; APP 5UTR inh: 89.3; APP 5'UTR act: inactive; STAT1 act: inactive; NF-kB expr up: inactive

How did CCNc1ccc(C(=O)OCC(=O)N(Cc2ccccc2)C(C)(C)C)cc1[N+](=O)[O-] do in these assays?
Wee1 degr inh: inactive; Hsp70 activator: inactive; APP 5UTR inh: inactive; APP 5'UTR act: inactive; STAT1 act: inactive; NF-kB expr up: inactive

Results for CN(C)c1ccc(/C=C(\Cl)c2nc3ccccc3s2)cc1 ?
Wee1 degr inh: inactive; Hsp70 activator: inactive; APP 5UTR inh: inactive; APP 5'UTR act: inactive; STAT1 act: 136; NF-kB expr up: inactive

Results for Cc1cccn2cc(-c3cc4ccccc4oc3=O)nc12 ?
Wee1 degr inh: inactive; Hsp70 activator: inactive; APP 5UTR inh: inactive; APP 5'UTR act: inactive; STAT1 act: 137; NF-kB expr up: 3.9

What do the screens show for `COc1ccc(C(=S)Nc2ccc(N(C)C)cc2)cc1`?
Wee1 degr inh: inactive; Hsp70 activator: inactive; APP 5UTR inh: inactive; APP 5'UTR act: 170; STAT1 act: inactive; NF-kB expr up: 5.4

What do the screens show for `COC(=O)c1sccc1N/N=C/c1cccc(Oc2ccccc2)c1`?
Wee1 degr inh: inactive; Hsp70 activator: inactive; APP 5UTR inh: inactive; APP 5'UTR act: 176; STAT1 act: 138; NF-kB expr up: inactive

How did Oc1oc(-c2ccccc2)nc1C=Nc1ccccc1 do in these assays?
Wee1 degr inh: inactive; Hsp70 activator: inactive; APP 5UTR inh: inactive; APP 5'UTR act: inactive; STAT1 act: 132; NF-kB expr up: inactive

How did CN(C)c1ccc(N=Nc2cccc3ccoc23)cc1 do in these assays?
Wee1 degr inh: 9.0
